High-throughput results deposited in PubChem by Sanford-Burnham Center for Chemical Genomics.
CYP2C19 activ: activators of human cytochrome P450 2C19; 96,000 tested, under 10 active; recombinant CYP2C19, luciferin-H EGE luminescence; hits give high values; 0 = fully inhibited enzyme, 1 = untreated enzyme; P33261; activation factor at 5 µM; AID 1025;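 active = activation factor of at least 2 at 5 µM in the primary screen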
CYP2C19 inh: human CYP2C19 inhibition. actives 21% (n = 96,000). P33261. CYP2C19 Supersomes, luciferin-H EGE luminescence, 30 min. inhibition, % at 5 µM;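 active = CYP2C19 inhibition above a set limit at 5 µM in the primary screen, cut at about 50% in these data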
CYP2C9 inhib: human CYP2C9 inhibition. CYP2C9 Supersomes, luciferin-H conversion, luminescence. inhibition, % at 5 µM. actives 20% (n = 96,000);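 active = blocking of liver enzyme CYP2C9 beyond about 50% at 5 µM, limit read from the data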
Target sequence (P11712 whole entry, looked up): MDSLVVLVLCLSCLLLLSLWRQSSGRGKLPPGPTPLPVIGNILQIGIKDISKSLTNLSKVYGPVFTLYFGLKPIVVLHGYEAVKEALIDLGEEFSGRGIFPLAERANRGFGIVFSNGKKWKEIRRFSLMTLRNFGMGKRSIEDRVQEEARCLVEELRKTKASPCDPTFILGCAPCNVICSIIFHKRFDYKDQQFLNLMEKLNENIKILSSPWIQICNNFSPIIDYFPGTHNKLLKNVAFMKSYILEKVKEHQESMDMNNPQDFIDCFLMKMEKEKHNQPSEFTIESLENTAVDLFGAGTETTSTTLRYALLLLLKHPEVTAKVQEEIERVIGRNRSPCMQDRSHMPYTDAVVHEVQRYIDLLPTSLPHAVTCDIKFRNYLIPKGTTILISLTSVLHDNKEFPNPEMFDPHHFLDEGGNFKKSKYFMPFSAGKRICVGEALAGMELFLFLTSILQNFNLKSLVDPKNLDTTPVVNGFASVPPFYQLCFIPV
CYP2C9 act: increases human cytochrome P450 2C9 activity; recombinant CYP2C9, luciferin-H conversion, luminescence; hits give high values; factor 1 = untreated enzyme, 0 = blocked; activation factor at 5 µM; actives 1.4% (n = 96,000); AID 1024;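 active = activation factor of 2 or more for CYP2C9 at a 5 µM dose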
Hits are given with their value; – = inactive. In the library only some 31% were active in any assay of this set; here they are far more common.

SMILES	CYP2C19 activ	CYP2C19 inh	CYP2C9 inhib	CYP2C9 act
COCCNc1oc(-c2ccc(Cl)cc2)nc1C#N	–	79	73	–
Cc1nn(C)c(C(=O)Nc2ccn(Cc3c(F)c(F)cc(F)c3F)n2)c1[N+](=O)[O-]	–	–	–	–
O=C(CSc1nc2ccccc2c(=O)[nH]1)Nc1ccc(S(=O)(=O)N2CCCC2)cc1	–	–	96.0	–
COc1ccc(/C=N/n2c(SC)nnc2-c2ccccc2)c(OC)c1OC	–	78.8	67.4	–
CC(C)SC1=NC(C)(C)C=C(/C=C/c2c(Cl)cccc2Cl)N1	–	78.4	69.9	–
COC(=O)CCN(C(=O)c1cc(OC)c(OC)c(OC)c1)c1ccccn1	–	–	–	–
Cn1c(SCC(=O)NCc2cccs2)nnc1-c1cccs1	–	–	–	–
O=C(CN(c1ccc(F)cc1)S(=O)(=O)c1ccc2c(c1)OCCO2)N1CCOCC1	–	–	–	–
O=C(CN1CCN(c2cccc(C(F)(F)F)c2)CC1)Nc1cccc(C(F)(F)F)c1	–	–	58	–
COc1ccccc1-c1nc2n(n1)C(c1cccs1)C(C(=O)Nc1cccnc1)=C(C)N2 (stereo unspecified)	–	–	–	–
O=C(CCCOc1ccc(Cl)cc1Cl)Nc1cccnc1	–	72	52	–
CCCNC(=O)CCC(=O)Nc1ncc(-c2ccc(C)cc2)n1C	–	–	–	–
CN1CCN(C(=O)c2cc3sccc3n2CC(=O)c2ccccc2)CC1	–	–	–	–
Cc1cc(C)n2c(Nc3ccc4c(c3)OCCO4)c(-c3ccco3)nc2n1	–	–	61.7	–
CC1C(=O)CC(c2ccccc2)NC1c1ccccc1 (stereo unspecified)	–	82	–	–
Cn1c(SCC(=O)NC(C)(C)C)nnc1-c1cnccn1	–	–	–	–
CCOC(=O)C1=C(c2ccccc2)Nc2ncnn2C1c1cc(OC)ccc1OC (stereo unspecified)	–	–	–	–
COc1ccccc1NC(=O)c1ccccc1NS(=O)(=O)N1CCCC1	–	–	–	–
CNC(=O)c1sc(N2N=C3/C(=C/c4ccccc4)CCCC3C2c2ccccc2)nc1C (stereo unspecified)	–	–	–	–
N#CCCN/N=C(/Cc1nc2ccccc2[nH]1)c1cccc(Cl)c1	–	86.5	62.9	–
CCSc1ccccc1C(=O)NCc1ccc2c(c1)OCO2	–	99	–	–
Cc1ccc(S(=O)(=O)n2nc(-c3ccc(Cl)cc3)nc2NCc2ccco2)cc1	–	67.7	–	–
COc1ccccc1-c1cc(C(=O)NCCc2ccccc2)no1	–	–	–	3.7
Cc1ccccc1NC(=O)CN1C(=O)NC2(CCCCC2)C1=O	–	–	–	–
c1ccc(-c2ccccc2-n2cnnn2)cc1	–	–	–	–
SMILES	CYP2C19 activ	CYP2C19 inh	CYP2C9 inhib	CYP2C9 act
CCN(CC)C(=O)Cn1nc(-c2ccccc2O)nc1SCC(=O)Nc1ccc(OC)cc1	–	–	69	–
O=c1ccc(S(=O)(=O)N2CCC(Cc3ccccc3)CC2)c[nH]1	–	–	–	–
CCC(Sc1nc2ccc(N)cc2s1)C(=O)Nc1nccs1 (stereo unspecified)	–	77	62	–
CCOc1ccc(NC(=O)CN2CCN(CC(=O)Nc3ccc4c(c3)OCO4)CC2)cc1	–	–	–	–
Cn1cccc1CC(=O)N/N=C\c1c2ccccc2cc2ccccc12	–	51.6	–	–
COc1ccc(S(=O)(=O)Cc2ccc(C(=O)NCc3ccc(F)cc3)o2)cc1	–	–	63.6	–
CCOC(=O)c1cccc(NC2c3ccccc3C(=O)N2Cc2ccco2)c1 (stereo unspecified)	–	–	–	–
CCOC(=O)C1CCCN(C(=O)c2cc(Nc3ccc(OC)cc3)nc3ccccc23)C1 (stereo unspecified)	–	–	77	–
CCOC(=O)COc1c(Br)cc(/C=C2\SC(=O)N(CC(=O)N3CCCC3)C2=O)cc1OC	–	–	–	–
Cc1cc(C)c(C)c(S(=O)(=O)N2CCN(CC(=O)NC(=O)NCc3ccccc3)CC2)c1C	–	–	–	–
COc1ccc(C)cc1NC(=O)C1CC(=O)OC12CCCCC2 (stereo unspecified)	–	78.3	–	–
O=C(NC(Cc1ccccc1)c1nc2ccccc2[nH]1)C1CC(=O)N(c2ccc3c(c2)OCCO3)C1 (stereo unspecified)	–	81	–	–
CCOc1ccc(CCNC(=O)C2CCC(=O)N2C2CCCCC2)cc1OCC (stereo unspecified)	–	64	–	–
CCOC(=O)c1cc2n(c1/N=C/N(C)C)-c1ccccc1C2=O	–	–	62	–
CCCn1c(=O)c2ccccc2n2c(SCC(=O)c3ccc(F)cc3)nnc12	–	–	–	–
COc1cccc(Oc2coc3c(CN4CCOCC4)c(O)ccc3c2=O)c1	–	–	–	–
CC(=O)N1CCN(C(=S)c2ccc(N(C)C)cc2)CC1	–	–	–	–
CCOC(=O)c1[nH]c(C)c(C(=O)c2cc(F)ccc2F)c1C	–	95	93	–
CC(C)c1nc(N2CCN(C(=O)c3ccco3)CC2)c2c3c(sc2n1)CCCC3	–	–	58.5	–
CCC(C)(C)n1nnnc1C(C(C)C)N1CCSCC1 (stereo unspecified)	–	–	–	–
COc1ccc(N(C(=O)C(C)C)S(=O)(=O)c2ccc3c(c2)n(C)c(=O)n3C)cc1	–	–	65	–
COc1cccc(-c2cc(C(F)(F)F)n3ncc(C(=O)NCC4CCCO4)c3n2)c1 (stereo unspecified)	–	–	55	–
COc1cc(NC(=O)CSCC(=O)Nc2cccc(C(F)(F)F)c2)c(Cl)cc1Cl	–	–	50	–
O=C(NCc1cccnc1)c1cc(S(=O)(=O)N2CCCCC2)ccc1Cl	–	80.1	93.8	–
O=C(NCSC1=NCCS1)c1ccccc1	–	–	–	–
SMILES	CYP2C19 activ	CYP2C19 inh	CYP2C9 inhib	CYP2C9 act
CCOC(=O)C(NC(=O)c1ccc(OC)cc1)(N1CCOCC1)C(F)(F)F (stereo unspecified)	–	–	63	–
COC(=O)CN1C(=O)C2(C(C#N)=C(N)Oc3ccccc32)C2=C1CC(C)(C)CC2=O (stereo unspecified)	–	–	–	–
CCn1c(SCC(=O)Nc2ccc3c(c2)c2ccccc2n3CC)nnc1-c1ccco1	–	85	–	–
CN(C)S(=O)(=O)c1ccc(C(=O)Nc2cccnc2)cc1	–	–	–	–
Cc1cc(C(F)(F)F)n(-c2nc(C(=O)Nc3ccccc3Oc3ccccc3)cs2)n1	–	–	–	–
CC(=O)NC(CC(=O)Nc1cccc(S(=O)(=O)N2CCCCC2)c1)c1ccccc1 (stereo unspecified)	–	–	–	–
CC(=O)CC1(O)C(=O)N(Cc2ccccc2)c2ccccc21 (stereo unspecified)	–	–	–	–
COc1ccc(N(CC(=O)Nc2ccc3c(c2)OCCO3)S(C)(=O)=O)c(OC)c1	–	–	84	–
Cc1ccc(C)c(N2CCN(C(=O)c3ccc(Cn4c(=O)[nH]c5ccccc5c4=O)cc3)CC2)c1	–	70	75	–
CN(C)CCN1C(=O)C(=O)/C(=C(/O)c2ccc(OCc3ccccc3)cc2)C1c1ccncc1 (stereo unspecified)	–	–	–	–
CCC(=O)Nc1ccc2c(c1)C(=O)N(C1CCCCC1)C2=O	–	–	53.4	–
COCCn1c(COC)nc2ccccc21	–	–	–	–
CSc1nnc(-c2sc3cc(C(F)(F)F)cnc3c2-c2cccnc2)n1C	–	–	–	–
O=c1c2[nH]c3ccccc3c2ncn1CCC1=CCCCC1	–	67	–	–
